Shown is part of a subset that was picked to be rich in hits.
Shiga toxin inh: inhibitors of Shiga toxin in Vero cells; Vero cells, Shiga toxin protein synthesis inhibition reporter; inhibition, % at 38.7 µM; 290,000 compounds, 9.2% hits; in the data active means inhibition mostly above about 28%, no sharp cut-off; inactive means mostly below about 43%; further: 0% is about no effect
CHX counter: counter-screen hit for Shiga toxin inhibitors, cycloheximide. cell reporter, cycloheximide protein synthesis inhibition counterscreen. max response, %. 300,000 compounds, 12% hits. AID 2314; in the data active means max response mostly above about 13%, no sharp cut-off; inactive means mostly below about 14%; further: read at 38.3 µM for the half of the compounds with a filed dose; 0% is about no effect
FBPA Giardia inh: Giardia lamblia aldolase inhibition; purified Giardia FBPA; Potency, µM (titrated, usually from 59.6 µM), inactives show top-dose activity, negative = inhibition, actives largely listed as inhibitors; 290,000 compounds, 0.71% hits; further: potency means the concentration at half of the fitted maximal effect; on the % scale 0 is the no-effect control and ±100 the full control effect; nearly all actives have a fitted effect of over 55% in size
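40 nM FBPA preincubated 10 min at RT with compound (up to 57.5 uM final), then substrate plus GAPDH/TPI/NAD/arsenate coupling and diaphorase/resazurin added. Fluorescence read after 20 min at RT, 525/598 nm.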
Tb PYK inh: inhibitors of Trypanosoma brucei pyruvate kinase | Potency, µM (doses to about 76.8 µM), for the others: top-dose activity, negative = inhibition, hits mostly inhibitors | 410,000 compounds, 0.12% hits | TbPYK enzyme, Kinase-Glo Plus ATP luminescence, 45 min | Q57TT1 | AID 624173; further: potency means the concentration at half of the fitted maximal effect; on the % scale 0 is the no-effect control and ±100 the full control effect; nearly all actives have a fitted effect of over 50% in size
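Luminescence from Kinase-Glo Plus, added after a 45-minute room-temperature reaction, served as the end-point read-out. The enzyme and substrate were preincubated with compound before ADP (130 uM final) initiated turnover. Concentration-effect curves came from normalized qHTS data.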
LmPK inhibitor: LmPK (Leishmania mexicana) enzyme inhibition; Q27686; purified LmPK, Kinase-Glo ATP luminescence, 1 h; Potency, µM (top dose mostly 57.5 µM), for inactives: at the highest dose activity change, negative = inhibition, usual class: inhibitors; 290,000 compounds, 0.37% hits; further: potency means the concentration at half of the fitted maximal effect; on the % scale 0 is the no-effect control and ±100 the full control effect
Target sequence (Q27686 whole entry, looked up): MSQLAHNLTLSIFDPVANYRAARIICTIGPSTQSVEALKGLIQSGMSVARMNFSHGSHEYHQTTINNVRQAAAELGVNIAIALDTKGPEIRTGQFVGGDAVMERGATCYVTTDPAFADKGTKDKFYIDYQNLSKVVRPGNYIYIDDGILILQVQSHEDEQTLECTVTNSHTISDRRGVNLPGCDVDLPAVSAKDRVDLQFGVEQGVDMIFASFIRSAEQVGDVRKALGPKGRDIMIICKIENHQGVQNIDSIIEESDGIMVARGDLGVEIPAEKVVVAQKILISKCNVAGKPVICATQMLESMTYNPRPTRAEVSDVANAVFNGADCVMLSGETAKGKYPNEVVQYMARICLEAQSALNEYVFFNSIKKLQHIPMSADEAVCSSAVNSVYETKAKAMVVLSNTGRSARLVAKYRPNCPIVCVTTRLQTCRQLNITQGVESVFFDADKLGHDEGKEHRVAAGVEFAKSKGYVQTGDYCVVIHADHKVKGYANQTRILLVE
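ATP generated from ADP (0.1 mM) and PEP (0.5 mM) by 0.1 nM LmPK over 1 h at room temperature (pH 7.2 imidazole buffer) was detected by coupled luciferase luminescence. Values were normalized to uninhibited and no-enzyme wells.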
RE007 growth inh: less growth of the S. pombe RE007 Vpr strain | Potency, µM (highest dose often 92.2 µM), without a hit: at the top dose activity change, negative = less growth, hits mostly inhibitors | AID 651644 | S. pombe RE007 Vpr strain, BacTiter-Glo ATP luminescence, 24 h | 360,000 compounds, 0.21% hits; active means well fitted falling curve with a large enough effect; inconclusive means small, poorly fitted or top-dose-only effect; inactive means no such curve, though single readings can be large or run the other way; further: potency means the concentration at half of the fitted maximal effect; on the % scale 0 is the no-effect control and ±100 the full control effect; nearly all actives have a fitted effect of over 50% in size
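Fission yeast RE007 carrying one integrated HIV-1 vpr copy, seeded at OD 0.01 in PMG+AL medium with 23 nL pinned compound. Grown 24 h at 30 degrees; viability read by BacTiter-Glo luminescence after 5 min.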
An asterisk follows results filed as active; [ ] = dose if it differs, or a comment. Unless noted, the call rests on the fitted dose curve; in most records, active means well fitted curve in the direction sought with a large enough effect; inconclusive means small, poorly fitted or top-dose-only effect, or another doubt; inactive means no such curve, though single readings can be large; an effect the other way counts as inactive or inconclusive.

Results for COc1ccc(C(=O)N/C(=C\c2ccco2)C(=O)OCc2ccco2)cc1 ?
Shiga toxin inh: 93.2*; CHX counter: 33.9*; FBPA Giardia inh: -0.4%; Tb PYK inh: -6.9%; LmPK inhibitor: -2.9%; RE007 growth inh: 1.0%

What do the screens show for `Cc1ccc(NCC(=O)c2ccccc2)cc1Cl`?
Shiga toxin inh: 102.4*; CHX counter: 23.9*; FBPA Giardia inh: -0.7%; Tb PYK inh: -15.6%; LmPK inhibitor: -8.0%; RE007 growth inh: 4.2%

How did CN1CCC(N(C)C(=O)/C(C#N)=C\c2ccc(OC(F)F)cc2)CC1 do in these assays?
Tb PYK inh: 4.6%; RE007 growth inh: 10.1%

How did CC(C)(Oc1ccc(Cl)cc1)C(=O)Nc1nc2ccc(S(C)(=O)=O)cc2s1 do in these assays?
Tb PYK inh: -6.4%

What do the screens show for `O=C(O)/C=C/C(=O)NNC(=O)c1ccccc1Br`?
Shiga toxin inh: 21.7; CHX counter: 10.7; FBPA Giardia inh: -3.0%; Tb PYK inh: -14.6%; LmPK inhibitor: 2.1%; RE007 growth inh: 0.5%

What do the screens show for `CN(C)C(=O)CSc1nnc(C23CC4CC(CC(C4)C2)C3)o1`?
Shiga toxin inh: 39.3; CHX counter: 15.2*; FBPA Giardia inh: 5.5%; Tb PYK inh: -2.2%; LmPK inhibitor: -2.2%; RE007 growth inh: -4.5%

Results for O=C1CCCc2nc(NCc3ccco3)ncc21 ?
Shiga toxin inh: 22.6; CHX counter: -2.0; FBPA Giardia inh: 2.6%; Tb PYK inh: -2.9%; LmPK inhibitor: 5.3%; RE007 growth inh: -2.9%

How did CN(C)c1ccc(/C=C(/NC(=O)c2ccccc2)C(=O)N/N=C/c2ccc([N+](=O)[O-])c(O)c2)cc1 do in these assays?
Shiga toxin inh: 47.0*; CHX counter: 52.3*; FBPA Giardia inh: -8.7%; Tb PYK inh: 1.3%; LmPK inhibitor: 2.8%; RE007 growth inh: -1.9%

Results for COc1ccc(NC(=O)c2cccnc2SC)cc1OC ?
Shiga toxin inh: -6.3; CHX counter: -0.2; FBPA Giardia inh: 0.6%; Tb PYK inh: 1.4%; LmPK inhibitor: 0.7%; RE007 growth inh: 9.5%

Results for CC1CCN(c2ccc(C(=O)O)cc2N)CC1 ?
Shiga toxin inh: -13.6; CHX counter: 25.4*; FBPA Giardia inh: -9.8%; Tb PYK inh: -4.5%; LmPK inhibitor: -8.7%; RE007 growth inh: 4.6%

What do the screens show for `Cc1ccc2c(nc3s/c(=C/c4cccs4)c(=O)n32)c1C`?
Shiga toxin inh: 64.8; CHX counter: 30.1*; FBPA Giardia inh: 2.2%; Tb PYK inh: -6.3%; LmPK inhibitor: -0.2%; RE007 growth inh: 10.6%

Results for CCSc1nc(N)nc(-c2cccs2)c1C#N ?
Shiga toxin inh: 67.9*; CHX counter: 30.8*; FBPA Giardia inh: 1.4%; Tb PYK inh: -11.2%; LmPK inhibitor: 1.6%; RE007 growth inh: inconclusive

How did Oc1ccc(-c2nc3ncccn3c2Nc2ccc3c(c2)OCO3)cc1 do in these assays?
Shiga toxin inh: -22.4; CHX counter: -3.7; FBPA Giardia inh: -1.5%; Tb PYK inh: -3.6%; LmPK inhibitor: 2.4%; RE007 growth inh: -6.2%

How did CC(=O)Nc1ccc(S(=O)(=O)NC2(C(F)(F)F)NC(=O)N(c3ccc(C)cc3)C2=O)cc1 (configuration not stated) do in these assays?
Shiga toxin inh: -10.1; CHX counter: -2.4; Tb PYK inh: 3.7%; LmPK inhibitor: -1.2%; RE007 growth inh: 4.3%

How did N#C[C@H]1C[C@H]2C[C@@H]2N1C(=O)[C@@H](N)C12CC3CC(CC(O)(C3)C1)C2 do in these assays?
Tb PYK inh: -2.3%

What do the screens show for `Cc1ccc(-c2cc(C(=O)O)c3cc(Br)ccc3n2)o1`?
Shiga toxin inh: 12.8; CHX counter: 6.9; FBPA Giardia inh: inconclusive; Tb PYK inh: 10µM*; LmPK inhibitor: -25.3%

What do the screens show for `COC(=O)C1=C[C@@H](C(=O)OC)[C@@H]2C3=C(C(=O)[C@@]2(C)NC(=O)c2ccccc2)[C@H](C)[C@@H]2C(=O)N(c4ccccc4)C(=O)[C@@H]2[C@@H]3C1`?
Shiga toxin inh: 13.5; CHX counter: 7.6; FBPA Giardia inh: -0.8%

What do the screens show for `COC(=O)c1ccc(-n2c(C)ccc2-c2ccccc2)cc1`?
Shiga toxin inh: 2.2; CHX counter: 13.7*; FBPA Giardia inh: 5.5%; Tb PYK inh: -3.5%; LmPK inhibitor: -0.9%; RE007 growth inh: -14.2%

What do the screens show for `Cc1cc(C)nc(NCc2ccc(Cl)cc2)n1`?
Shiga toxin inh: -17.7; CHX counter: -0.9; FBPA Giardia inh: 4.8%; Tb PYK inh: -5.9%; LmPK inhibitor: -4.0%; RE007 growth inh: -6.5%

How did Cc1cc(CN(C)C(=O)c2ccc3nc(Cc4ccccc4F)oc3c2)n[nH]1 do in these assays?
Shiga toxin inh: 6.9; CHX counter: -0.8; Tb PYK inh: 4.4%; LmPK inhibitor: 8.3%; RE007 growth inh: 22.0%

Results for CCCC(=O)N1CCC1(C)C(=O)NS(=O)(=O)c1cccc(C)c1 (configuration not stated) ?
Tb PYK inh: 2.2%; RE007 growth inh: 1.3%[18.4 µM]

Results for Cc1ccc(-c2nn(-c3ccccc3)cc2C=O)o1 ?
Shiga toxin inh: 112.5*; CHX counter: 50.9*; FBPA Giardia inh: -22.6%; Tb PYK inh: -5.7%; LmPK inhibitor: -1.3%; RE007 growth inh: inconclusive

Results for CCc1nnc(NC(=O)CSc2nnc(-c3ccc(S(=O)(=O)N4CCCC4)cc3)n2CC)s1 ?
Shiga toxin inh: 8.6; CHX counter: 23.6*; FBPA Giardia inh: 13.1%; Tb PYK inh: 6.4%; LmPK inhibitor: -4.5%; RE007 growth inh: 14.0%

How did Cc1cccc(NC(=S)N(C)C)c1C do in these assays?
Shiga toxin inh: 29.8*; CHX counter: -2.1; FBPA Giardia inh: -2.6%; Tb PYK inh: 5.8%; LmPK inhibitor: 0.9%; RE007 growth inh: -3.0%

Results for COc1cc(C(C)=O)ccc1OCc1cc(C(=O)N(C)CCC2CCCCO2)no1 (configuration not stated) ?
Shiga toxin inh: 100.6*; CHX counter: 52.9*; FBPA Giardia inh: -11.9%; Tb PYK inh: -4.4%; LmPK inhibitor: 6.2%; RE007 growth inh: 0.5%

How did O=C(CN1C(=O)C2C3C=CC(C3)C2C1=O)NCCc1ccccc1 (configuration not stated) do in these assays?
Shiga toxin inh: 10.5; CHX counter: 14.6*; FBPA Giardia inh: 7.7%; Tb PYK inh: inconclusive; LmPK inhibitor: 1.6%; RE007 growth inh: inconclusive

Results for NC(=O)C(C(=O)/C=C/c1ccc(Cl)cc1)=C1SCCS1 ?
Shiga toxin inh: 39.2; CHX counter: 15.4*; FBPA Giardia inh: 2.9%; Tb PYK inh: 0.9%; LmPK inhibitor: 0.9%; RE007 growth inh: -0.9%

What do the screens show for `Cc1ccc2nc(Nc3ncc4c(n3)CCCC4=O)nc(C)c2c1`?
Shiga toxin inh: 6.3; CHX counter: -3.0; FBPA Giardia inh: -6.2%; LmPK inhibitor: -4.8%

Compound activity deposited in PubChem by National Center for Advancing Translational Sciences (NCATS).
